# Most compounds without a hit are left out; they make up all but 4.4% or so of the library.
# NFkB transloc pot = enhances IL-1B driven NFkB nuclear translocation; HUVEC IL-1B NFkB p65 nuclear translocation imaging; activation, % at 2 µM; 94,000 compounds, 0.3% hits;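 active = activation above 40%, about the mean plus 3 SD, also judged a hit on visual image review; inconclusive = activation above 40% but not a hit on visual review; inactive = activation not above 40% and no visual hit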;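 note: percent activation is computed from the nuclear over cytoplasmic p65 intensity ratio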
# Cav3 T inh = blocks human Cav3.2 T-type calcium channel; Cav3.2-expressing cells, Fluo-4 calcium fluorescence FDSS; active compounds read low; B-score at 10 µM; 100,000 compounds, 4% hits; AID 449739;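 active = single-dose well whose peak fluorescence ratio is a statistical outlier from its plate by either plate-standardised score or position-corrected B-score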
# HUVEC tox IL1B = HUVEC cytotoxicity counter-screen, IL-1B stimulated. HUVEC cell count loss, Hoechst imaging. cell count reduction, % at 2 µM. 94,000 compounds, 0.41% hits. AID 845;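 active = cell count reduction more than 3 SD above the screen-wide mean, cut at about 70% in these data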;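 note: normalized per plate to untreated control cells as the no-loss baseline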
# NFkB transloc inh = blocks IL-1B driven NFkB nuclear translocation in HUVEC cells; HUVEC IL-1B NFkB p65 nuclear translocation imaging; inhibition, % at 2 µM; 94,000 compounds, 0.43% hits;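 active = inhibition above about 30% together with a positive call from visual inspection of the well image, limit read from the data; inconclusive = inhibition above a set limit but visual check negative; inactive = inhibition not above a set limit, visual check negative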;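 note: nuclear over cytoplasmic p65 intensity ratio measured by imaging; 0% = IL-1B stimulated DMSO wells and 100% = unstimulated DMSO wells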
# The depositor's hits bear a star; ? = inconclusive; · = no result given.
SMILES,NFkB transloc pot,Cav3 T inh,HUVEC tox IL1B,NFkB transloc inh
Cc1ccc2nc(N3CCN(C(=O)c4cccs4)CC3)c(C#N)cc2c1,·,-4.79*,·,·
O=C(CSc1nnc2scc(-c3ccccc3)n12)NCc1ccc2c(c1)OCO2,2.8,0.606,-11.4,-2.8
COc1ccc(CNC(C)C2COc3ccccc3O2)c(OC)c1 (stereo not drawn),-4.4,0.221,-20.5,4.4
Cc1ccc(C)c(S(=O)(=O)Nc2ccc3scnc3c2)c1,15.0,-4.57*,-2.8,-15.0
O=C1C2C(C(=O)N1/N=C/c1cc([N+](=O)[O-])ccc1O)C1C=CC2C12CC2 (stereo not drawn),3.1,-1.41,-6.7,-3.1
CC(C)[C@@H]1C=C(C(=O)O)O[C@H](OCCCCO)C1,·,1.3,·,·
CCOC(=O)C1=C(Nc2ccc(C)cc2)CC(C)(O)C(C(=O)OCC)C1c1ccccc1 (stereo not drawn),6.4,-0.0482,9.9,-6.4
Cc1ccc(SCCN2CCN(CC(C)C)CCC2=O)cc1,·,-0.23,·,·
O=C(O)CCCC(=O)NS(=O)(=O)c1ccc(Cl)cc1,-5.4,-0.0523,6.9,5.4
O=P(OC1CCCCC1)(OC1CCCCC1)C(O)c1ccccc1 (stereo not drawn),14.6,-2.34,24.6,-14.6
COC(=O)[C@H]1C[C@@H]1[C@H](NC(=O)c1cccnc1)c1ccccc1,·,0.269,·,·
Cc1cc(F)ccc1S(=O)(=O)Nc1ccccc1C(=O)Nc1ccccc1N1CCOCC1,-4.7,-5.95*,-12.6,4.7
CC1=C(C)CS(=O)N(c2ccc(S(N)(=O)=O)cc2)C1 (stereo not drawn),8.7,-7.18*,0.7,-8.7
COc1c(C)cc(Br)cc1C(=O)Nc1cccc(NC(=O)c2ccco2)c1,21.9,-2.53,87.2*,-21.9
OCC(Cc1ccc2c(c1)OCO2)C(CO)Cc1ccc2c(c1)OCO2 (stereo not drawn),·,-0.675,·,·
CNC(=O)c1sc(-c2ccccc2)nc1C,19.2,0.328,-12.6,-19.2
Cc1ccc(S(=O)(=O)NC(CC(C)C)C(=O)Nc2nccs2)cc1 (stereo not drawn),7.2,·,7.0,-7.2
O=C(NCc1cn2ccccc2n1)c1ccccc1,·,-0.535,·,·
CC(=O)Nc1c(C(=O)NCc2ccccc2)nnn1Cc1ccccc1,4.4,-0.599,-12.4,-4.4
O=C(c1nc2nc(-c3ccc(Cl)cc3)cc(C(F)(F)F)n2n1)N1CCOCC1,-31.3,-0.142,-25.9,31.3*
CNC(=S)N1C2CCC1CC(NC(=O)NC13CC4CC(CC(C4)C1)C3)C2 (stereo not drawn),-1.7,-0.129,-44.3,1.7
COc1ccc2c(c1)C(C1C(=O)CCCC1=O)c1ccccc1O2 (stereo not drawn),9.2,1.08,-7.0,-9.2
COc1ccc(NC(=O)C2CCCN(c3c4c(nc5ncnn35)CCC4)C2)cc1OC (stereo not drawn),-7.1,3.32*,-7.3,7.1
S=C(NCc1ccccc1)NCC1COc2ccccc2O1 (stereo not drawn),5.0,-4.53*,15.2,-5.0
COc1ccc(OC)c(S(=O)(=O)N(C)CC(=O)Nc2ccccc2OC)c1,10.3,1.19,-24.7,-10.3
SMILES,NFkB transloc pot,Cav3 T inh,HUVEC tox IL1B,NFkB transloc inh
COC(C[C@H]1O[C@H]1[C@H](O)[C@@H](C)OCc1ccccc1)OC,·,0.518,·,·
N#C/C(=C\c1ccc(N2CCCC2)c([N+](=O)[O-])c1)c1nc2ccccc2[nH]1,4.9,-1.22,8.1,-4.9
COc1cccc(COc2nc3c(c(=O)n(C)c(=O)n3C)n2C)c1,-37.9,-0.0029,12.4,37.9*
CCn1c(-c2ccccc2Cl)nn(CC(=O)Nc2cc(Cl)ccc2Cl)c1=S,1.2,-4.8*,-16.7,-1.2
COc1cc(O)c(C(CC(=O)N2CCCC(C)C2)c2cc(OC)c(OC)c(OC)c2)c(OC)c1 (stereo not drawn),·,0.462,·,·
O=C(CSCC(=O)N1CCCCC1)Nc1nc(-c2ccc(Cl)s2)cs1,4.7,-5.18*,1.8,-4.7
COc1ccc(CNC(=O)C(OC(=O)c2ccco2)c2ccc(OC)cc2)cc1 (stereo not drawn),4.8,-0.241,9.9,-4.8
COc1ccccc1NC(=O)CSc1nnnn1Cc1ccccc1,-9.7,-0.484,-36.1,9.7
O=C(Nc1ccsc1C(=O)NC1CCCCC1)c1ccccc1,-5.3,-0.0735,-15.3,5.3
O=C(c1ccccc1Oc1ccccc1)N1CCN(c2ccccc2F)CC1,2.9,-5.41*,-2.9,-2.9
Clc1ccc(CN(Cc2ccccc2)C(c2cccs2)c2nnnn2C2CCCC2)cc1 (stereo not drawn),2.6,-2.14,-19.4,-2.6
CC1Cc2nc(SCC(=O)c3ccccc3)n(Cc3ccccc3)c(=O)c2S1 (stereo not drawn),14.0,-6.26*,6.0,-14.0
Cc1cc(C(F)F)n2nc(C(=O)Nc3cccnc3Cl)nc2n1,17.9,-0.0886,6.3,-17.9
C(=C1/CCCC2=C1Nc1ncnn1C2c1ccccc1)/c1ccccc1 (stereo not drawn),-37.7,-0.0198,16.7,37.7*
COc1ccc(NC(=O)Cn2nc(C(F)(F)F)c3c2CCCC3)c(OC)c1,13.2,-1.65,-32.1,-13.2
NC(=O)C1=C[C@@H](C2CCCCC2)C[C@@H](OCc2ccc(CO)cc2)O1,·,-1.56,·,·
O=C(O[C@H]1[C@H](Oc2ccccc2COC(=O)C2(O)C=CCCC2=O)O[C@H](CO)[C@@H](O)[C@@H]1O)c1ccccc1 (stereo partly drawn),·,-4.45*,·,·
COc1ccc(NC(=O)C2CCCN2S(=O)(=O)c2ccc3c(c2)CCC(=O)N3)cc1 (stereo not drawn),5.5,-4.09*,9.5,-5.5
COC(=O)c1ccc(NC(=S)N2CCN(Cc3cccc(C)c3)CC2)cc1,-0.5,-4.44*,-8.2,0.5
C=CCn1c(SCc2c(C)noc2C)nnc1C1COc2ccccc2O1 (stereo not drawn),0.1,-4.87*,8.9,-0.1
Cn1cc(Br)c(C(=O)NNC(=O)c2cccc(Br)c2)n1,-2.4,·,0.4,2.4
O=c1c2cc(Br)ccc2nc(-c2cccc(C(F)(F)F)c2)n1O,18.9,-7.94*,-61.3,-18.9
Cc1cnc(Nc2nc3ccccc3o2)nc1C(=O)Nc1cccc(C(F)(F)F)c1,21.6,-6.14*,-11.1,-21.6
Cc1ccc(N(CC(=O)Nc2cc(Cl)ccc2Oc2ccccc2)S(C)(=O)=O)cc1C,-4.8,-5.85*,-9.3,4.8
CCOc1ccccc1NC(=O)CCN1CCN(S(=O)(=O)c2ccc(Br)cc2)CC1,?,·,-4.8,-58.7
Cc1cc(C)cc(NC(=O)CSc2nnc(Cc3cccn3C)n2-c2ccc(F)cc2)c1,-26.1,-12.9*,-63.6,26.1
CNC(=S)N1N=C(c2ccc(C)cc2)CC1c1ccc(OC)cc1 (stereo not drawn),-8.8,-4.08*,-4.3,8.8
CC/C(=N\n1nnnc1Nc1ccccc1)c1ccccc1,-1.8,-5.73*,-33.9,1.8
O=C(N/N=C/c1ccc(OC2CSC2)cc1)c1ccccc1,·,0.926,·,·

# High-throughput results from PubChem.
